From PubChem BioAssay
SMN2 splice up: increases expression of the SMN2 splice variant. HEK293 SMN2-luciferase splicing reporter, luminescence, 30-36 h. Potency, µM (doses to about 46.1 µM), for inactives: at the highest dose activity change, positive = activation, usual class: activators. 210,000 compounds, 2.8% hits. AID 1458; further: % of control where 0% means no effect; nearly all actives have a fitted effect of over 55% in size
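HEK293 cells carry an SMN2 minigene-luciferase reporter in which exon 7 inclusion puts luciferase in frame. Cells were seeded at 2000 cells/well, attached for 10-12 hours, then exposed to compounds for 30-36 hours at 37C before ONE-Glo luminescence.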
Rab9 prom act: Rab9 promoter activation. Huh7 Rab9 promoter-luciferase reporter, luminescence, 24 h. Potency, µM (series often up to 9.22 µM), for inactives: at the highest dose activation, negative = inhibition, usual class: activators. 320,000 compounds, 2.8% hits; further: % of control where 0% means no effect; nearly all actives have a fitted effect of over 60% in size
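Quantitative HTS format; Huh7 Rab9-luciferase reporter cells (1500/well) receive compound 2 h post-plating, incubate 24 h at 37 °C, then get luciferase reagent for 10 min before luminescence reading.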
NPC1 promoter act: activators of NPC1 promoter; Potency, µM (doses to about 9.22 µM), for inactives: at the highest dose activation, actives largely listed as activators; AID 485313; 320,000 compounds, 2.4% hits; Huh7 NPC1 promoter luciferase reporter, 24 h; further: % of control where 0% means no effect; nearly all actives have a fitted effect of over 60% in size
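Luciferase expression driven by the NPC1 promoter was measured in stably transfected Huh7 cells after a 24 h compound incubation, using a luciferase reagent and a luminescence read.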
FLuc modulator: counter-screen for miR-21 project: firefly luciferase inhibitors or activators; purified FLuc, Km substrates, luminescence inhibition; 360,000 compounds, 6.9% hits; Potency, µM (doses to about 57.5 µM), without a hit: top-dose activity change, negative = inhibition, hits mostly inhibitors; P08659;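 further: plate controls were vehicle for no effect and reference inhibitor for full effect; nearly all actives have a fitted effect of over 55% in size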
Target sequence (P08659 whole entry, looked up): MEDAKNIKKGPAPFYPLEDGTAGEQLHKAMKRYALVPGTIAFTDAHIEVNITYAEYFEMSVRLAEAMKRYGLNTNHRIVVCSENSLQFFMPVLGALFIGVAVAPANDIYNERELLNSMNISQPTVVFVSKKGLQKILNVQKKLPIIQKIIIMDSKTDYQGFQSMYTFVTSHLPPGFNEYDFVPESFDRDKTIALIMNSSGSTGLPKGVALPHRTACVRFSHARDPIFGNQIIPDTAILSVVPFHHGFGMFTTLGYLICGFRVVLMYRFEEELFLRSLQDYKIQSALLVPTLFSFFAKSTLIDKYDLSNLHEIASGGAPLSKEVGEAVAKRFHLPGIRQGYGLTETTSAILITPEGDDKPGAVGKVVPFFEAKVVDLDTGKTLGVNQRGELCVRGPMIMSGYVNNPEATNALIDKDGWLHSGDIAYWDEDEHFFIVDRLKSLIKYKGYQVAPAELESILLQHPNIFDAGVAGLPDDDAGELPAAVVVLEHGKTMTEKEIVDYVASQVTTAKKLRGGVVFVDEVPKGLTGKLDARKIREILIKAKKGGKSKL
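Purified P. pyralis luciferase, 10 nM final, with Km-level 10 uM D-luciferin and 10 uM ATP in 50 mM Tris acetate pH 7.5, 10 mM Mg acetate, 0.01% Tween-20, 0.05% BSA; 6-point qHTS titration about 60 µM downward; luminescence read.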
KinaseGlo FLuc: Kinase-Glo luciferase inhibition (counter-screen) | Q27757 | Kinase-Glo luciferase, ATP luminescence, 8 min | Potency, µM (top dose mostly 38.3 µM), without a hit: at the highest dose activity change, negative = inhibition, actives largely listed as inhibitors | 200,000 compounds, 0.28% hits | AID 1379; further: on the % scale 0 is the no-effect control and ±100 the full control effect; nearly all actives have a fitted effect of over 60% in size
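Recombinant Kinase-Glo luciferase, 10 uM ATP (linear range), luciferin; imidazole pH 7.2 / KCl / MgCl2 / Tween / BSA buffer; 8 min RT; luminescence.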
The depositor's hits bear a star; u = inconclusive; x = no result given; [ ] = remark or other dose. Rows were chosen to be rich in hits. Some 7.3% of all compounds tested hit in one or more screens of this group. The call rests on the fitted dose curve; in most records, active means well fitted curve in the direction sought with a large enough effect; inconclusive means small, poorly fitted or top-dose-only effect, or another doubt; inactive means no such curve, though single readings can be large; an effect the other way counts as inactive or inconclusive. Potency means the concentration at half of the fitted maximal effect.

SMILES	SMN2 splice up	Rab9 prom act	NPC1 promoter act	FLuc modulator	KinaseGlo FLuc
CCCOC(=O)c1cc2c(cn1)[nH]c1ccccc12	28.2µM*	x	x	x	x
Nc1c2c(nc3ccccc13)CCN(Cc1ccccc1)C2	x	-3.2%	12.2%	23.9µM*	x
C1=C(c2c[nH]c3ccccc23)CCN(Cc2ccccc2)C1	x	-1.3%	-8.0%	3.3%	x
N#CC(Cl)Cl	-4.5%	x	x	x	x
Nc1ccccc1C(=O)OCCc1ccccc1	14.1µM*	0.794µM*	1.12µM*	1.9µM*	x
O=C(O)CN1CCN(CC(=O)O)CC(=O)[O][Hg][O]C(=O)C1	4.7%[9.22 µM]	x	x	x	-20.3%[7.66 µM]
CCN(CC)C(=O)Oc1ccc2cc(Br)ccc2c1	2.2%	22.2%	7.9%	21.3µM*	-1.6%
Cc1cccc(Cn2cccc(C(=O)Nc3nc4ccccc4s3)c2=O)c1	x	x	x	6.01µM*	x
CN1C(=O)C(=Cc2ccccc2OCc2ccccc2Cl)C(=O)N(C)C1=O	6.4%	-3.8%	-3.6%	u	-2.3%
CC12CC[C@H]3[C@@H](CCC4(O)C[C@H](O)CCC34/C=N/NC(=O)c3ccc(O)cc3)C1(O)CCC2C1=CC(=O)OC1 (stereo partly specified)	x	-4.1%	-1.7%	19µM*	x
Cc1cccc(N=Cc2c(O)n(C)c(=O)n(C)c2=O)c1	x	-3.0%	-3.5%	-14.4%	x
CSCC[C@@H](N)P(C)(=O)O	-3.0%[9.22 µM]	x	x	x	-7.1%[7.66 µM]
O=C1NC(=O)N(c2cccc(Cl)c2)C(=O)/C1=C\c1ccc(Sc2nc3ccccc3[nH]2)o1	7.0%	-1.4%	-1.8%	23.9µM*	-7.5%
O=c1c2ccccc2nc(-c2ccc(-c3ccccc3)cc2)n1-c1ccncc1	-20.5%	-2.7%	-1.2%	16.9µM*	2.8%
CN1C(=O)C(=Cc2ccc(SC3CCCCC3)o2)C(=O)N(C)C1=O	-12.8%	-0.9%	-3.7%	16.9µM*	-5.3%
CCCCn1c(=O)c(C(=O)Nc2nc3ccccc3[nH]2)c(O)c2ccccc21	-21.6%	17.6%	3.8%	5.7%	-0.5%
O.O.[NH-]C1(C(=O)O)CCCC1.[NH-]C1(C(=O)O)CCCC1.[Ni+2]	8.0%[9.22 µM]	x	x	x	-0.8%[7.66 µM]
CN1C(=O)C(=Cc2c(OCc3cnc(Cl)s3)ccc3ccccc23)C(=O)N(C)C1=O	2.9%	u	22.4%	19µM*	1.0%
COc1ccc(-c2cc(=O)c3c(OC)c(OC)c(OC)cc3o2)cc1	x	-5.0%	-1.7%	u	x
CN1C(=O)c2ccccc2Sc2ccc(C(=O)N3CCC4(CC3)OCCO4)cc21	-18.7%	-0.6%	0.3%	1.5%	-4.8%
CC(C)(C)c1csc(NC(=O)Nc2ccccc2)n1	7.94µM*	1.78µM*	3.98µM*	3.38µM*	-2.8%
C[N+](C)(C)CC#CCOC(=O)Nc1cccc(Cl)c1	22.9%	-6.3%[46.1 µM]	11.1%[46.1 µM]	x	-9.5%
CC1CC(OP(O)(=S)c2ccc(N(C)C)cc2NC(=O)c2cccs2)CC(C)(C)C1 (stereo unspecified)	42.8%	-24.9%	-2.8%	10.7µM*	-1.9%
Cc1ccc(-c2cc(NC(=O)c3ccccc3)on2)cc1	x	2.24µM*	u	2.39µM*	x
NS(=O)(=O)c1ccc(NC(=O)Nc2ccccc2)cc1	x	-2.9%	11.7%	u	x
SMILES	SMN2 splice up	Rab9 prom act	NPC1 promoter act	FLuc modulator	KinaseGlo FLuc
O=C(Nc1ccc(Cl)cc1)Nc1nccs1	u	-0.6%	-6.9%	10.7µM*	-0.2%
CCCCCCOC(=O)c1ccccc1N	22.4%	-3.6%	1.0%	16.9µM*	-2.6%
O=C(Nc1ccc2ccccc2c1)c1nn(C23CC4CC(CC(C4)C2)C3)cc1Br	3.2%	4.0%	-3.9%	-0.1%	-2.2%
O=C1/C(=C/c2ccc3c(c2)OCO3)N2CCC1CC2	18.0%	1.7%	3.6%	-11.2%	-0.5%
CCOc1cccc(N2C(=O)/C(=C/c3ccco3)C(=O)NC2=S)c1	x	-9.3%	-1.2%	21.3µM*	x
Cc1ccc(/C=C2\C(=O)NC(=S)N(c3ccc(F)cc3)C2=O)o1	x	-8.9%	-0.4%	u	x
C[C@@H]1O[C@@H](O[C@H]2C[C@@H](O)[C@]3(CO)[C@H]4[C@H](O)C[C@]5(C)[C@@H](C6COC(=O)C6)CC[C@]5(O)[C@@H]4CC[C@]3(O)C2)[C@H](O)[C@H](O)[C@H]1O (stereo partly specified)	0.794µM*	-36.8%	-45.5%	5.1%	14.1%
O=C(Nc1ccc(Br)cc1)c1cccc(S(=O)(=O)N2CCc3ccccc32)c1	-62.8%	x	x	3.0%	x
CCC1=C(C[C@H]2NCCc3cc(OC)c(OC)cc32)C[C@H]2c3ccccc3CCN2C1	-4.4%[9.22 µM]	x	x	x	-2.0%[7.66 µM]
C[C@@]12Cc3cnc(-c4ccccc4)nc3C[C@@H]1CC[C@@H]1[C@H]3CC[C@@](C)(O)[C@]3(C)CC[C@@H]12	5.9%[9.22 µM]	x	x	x	-2.6%[7.66 µM]
